From PubChem BioAssay (NCI)
The panel holds about 79,000 compounds, 15% with a hit somewhere; the sample as a whole holds those more often. Activity calls are given as the source filed them. No stated cut-off is given here; in the data, active means growth inhibition above about 70%; inactive means the rest.

What was measured:
[1] = NCI Yeast Anticancer Drug Screen. Data for the mlh1 strain (AID 171);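 further: 0% = growth of vehicle-treated control cultures of the same strain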; conditions: S. cerevisiae mlh1 strain growth inhibition, hits give high values
In short: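 Measured: yeast growth. Reference: vehicle-treated controls. Organism: strain with a defined alteration affecting DNA damage repair or cell cycle control, treated with compound.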

[2] = NCI Yeast Anticancer Drug Screen. Data for the sgs1 strain (AID 173);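 further: 0% = growth of vehicle-only control cultures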; conditions: S. cerevisiae sgs1 mutant, hits give high values
In short: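 Each compound was added to cultures of the altered yeast strain. Growth was recorded, and inhibition was derived by comparison with vehicle controls.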

[3] = NCI Yeast Anticancer Drug Screen. Data for the mlh1 rad18 strain (AID 175); conditions: S. cerevisiae mlh1 rad18 strain growth inhibition, hits give high values
In short: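 Genetically defined yeast (DNA repair-deficient) exposed to compounds; growth inhibition determined relative to vehicle.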

Measured: growth inhibition

CCCCCCCCCCCCOCCOCCOCC(N)=O
active: [1]; at 33.0 µM 93% | [1]; at 100.0 µM 96% | [2]; at 33.0 µM 96% | [2]; at 100.0 µM 94% | [3]; at 50.0 µM 91.1%
inactive: [1]; at 1.2 µM -12% | [1]; at 3.7 µM -12% | [1]; at 11.0 µM 6% | [2]; at 1.2 µM -12% | [2]; at 3.7 µM -15% | [2]; at 11.0 µM -5% | [3]; at 5.0 µM (retest, dose inferred, filed as 0.5) 26% | [3]; at 50.0 µM (retest, dose inferred, filed as 5.0) 43%
